Bioassay records as filed in PubChem BioAssay.
Many of the other results were omitted from the sample, so hits are more common in it than they were.
Shiga inhibitor: Shiga toxin inhibition; Vero cells, Shiga toxin protein synthesis inhibition reporter; inhibition, % at 38.7 µM; 290,000 tested, 9.2% active; AID 2315; in the data active = inhibition mostly above about 28%, no sharp cut-off; inactive = mostly below about 43%; note: 0% is about no effect
VACV mCherry inh: vaccinia inhibition (mCherry reporter); Vaccinia virus mCherry reporter infection, fluorescence; Potency, µM (top dose mostly 36.5 µM), for the others: at the top dose activity change, negative = inhibition, actives largely listed as inhibitors; 310,000 tested, 0.63% active; AID 720579; calls by dose curve; tested in A549 cells; note: potency is the fitted concentration of half-maximal effect; % is set by controls: 0 for no effect and ±100 for the full control effect; nearly all actives have a fitted effect of over 35% in size
Marburg entry inh: inhibitors of Marburg virus binding or cell entry. Marburg virus pseudotyped entry inhibition, cell reporter. Potency, µM (top dose mostly 37.8 µM), without a hit: top-dose activity change, negative = inhibition, hits mostly inhibitors. 300,000 tested, 1.8% active. AID 540276; calls by dose curve; tested in HEK293 cells; note: potency is the fitted concentration of half-maximal effect; % is set by controls: 0 for no effect and ±100 for the full control effect
LASV entry inh: inhibitors of Lassa virus binding or cell entry; Lassa virus pseudotype entry inhibition, cell reporter; Potency, µM (highest dose often 37.9 µM), inactives show top-dose activity change, negative = inhibition, most hits filed as inhibitors; 300,000 tested, 1.2% active; calls by dose curve; tested in HEK293 cells; note: potency is the fitted concentration of half-maximal effect; % is set by controls: 0 for no effect and ±100 for the full control effect; nearly all actives have a fitted effect of over 50% in size
Vaccinia Venus: vaccinia inhibition (Venus reporter); Vaccinia virus Venus reporter expression, fluorescence; Potency, µM (top dose mostly 36.5 µM), for the others: at the highest dose activity change, negative = inhibition, actives largely listed as inhibitors; 330,000 tested, 0.46% active; AID 720580; calls by dose curve; tested in A549 cells; note: potency is the fitted concentration of half-maximal effect; % is set by controls: 0 for no effect and ±100 for the full control effect; nearly all actives have a fitted effect of over 30% in size
Cycloheximide cs: affects cycloheximide protein synthesis inhibition readout, counter-screen; max response, %; 300,000 tested, 12% active; AID 2314; cell reporter, cycloheximide protein synthesis inhibition counterscreen; in the data active = max response mostly above about 13%, no sharp cut-off; inactive = mostly below about 14%; note: read at 38.3 µM for the half of the compounds with a filed dose; 0% is about no effect
Active calls of the source: *; i = inactive; ? = inconclusive; · = no result shown; + = active, no number; [ ] = remark or other dose.

SMILES	Shiga inhibitor	VACV mCherry inh	Marburg entry inh	LASV entry inh	Vaccinia Venus	Cycloheximide cs
Cc1ccc2c(COC(=O)c3ccc(C)c(C)c3)cc(=O)oc2c1	11	-2%	?	9%[46.1 µM]	18%	2
Cc1nn(C)cc1S(=O)(=O)N1CCN(c2ccccc2)CC1	-8	i	?	1%[46.1 µM]	-7%	-5
COc1cccc(Cc2nc3ccccc3nc2SCC(=O)N2CCCCC2C)c1 (stereo unspecified)	·	-8%	·	11µM*	3%	·
CC(C)(C)c1ccc(OCc2cnc(Cl)s2)cc1	75*	i	-1%[14.2 µM]	27%	-18%	35*
COc1ccc(CC(=O)N2CCCc3ccccc32)cc1OC	-14	-13%	?	?	-8%	-3
CCc1nc2ccccc2c(C(=O)OCc2nc3ccccc3c(=O)[nH]2)c1C	·	i	3.5µM*	?	-27%	·
O=C(Nc1nc2ccccc2[nH]1)C1CC1	45	-14%	-18%	22%	?	23*
COc1ccc(N2C(=O)[C@@H]3C[C@H]2CN3Cc2ccc3nccnc3c2)cc1Cl	·	-17%	·	·	-10%	·
COc1ccc(C(=O)N2CCCC2(C#N)c2ccccc2)cc1[N+](=O)[O-] (stereo unspecified)	18	-14%	·	·	-24%	-1
Cc1ccccc1-c1noc(-c2cccnc2N(C)Cc2ccc(Cl)cc2)n1	·	-20%	-8%[46.1 µM]	13%[46.1 µM]	-14%	·
O=C(NS(=O)(=O)NC1CCCCC1)C1=C(N2CCCC2)COC1=O	·	i	·	·	-1%	·
CSc1nc(N(C)NC(=O)c2ccc(F)cc2)c2ccccc2n1	-13	·	1.3µM*	?	?	-2
COc1ccc(C(=O)Nc2ccc3ccccc3c2)cc1OC	68*	-13%	2%	?	-10%	43*
COCCn1c(SCC(=O)Nc2ccc(NC(C)=O)cc2)nc2ccccc2c1=O	-4	-15%	1%	-2%	-14%	-2
CN(Cc1ccccc1)CC(O)COc1ccc(CNCc2ccc(Cl)s2)cc1 (stereo unspecified)	7	?	2.5µM*	?	-17%	-1
Cc1cc2nn(-c3cccc4ccccc34)nc2cc1N	44*	-9%	?	28%	-2%	22*
Cc1c(Cc2ccccc2)c(=O)oc2cc(OCC(=O)N3CCC(C(=O)O)CC3)ccc12	-4	-15%	·	·	-8%	-2
CC(C)CC1NC(=O)N(CC(=O)Nc2cc([N+](=O)[O-])ccc2F)C1=O (stereo unspecified)	·	i	4%	?	-14%	·
Cc1ccc(C(=O)Nc2cccc(NC(=O)c3cccs3)c2)c(C)c1	21	·	·	·	·	4
COC(=O)c1ccccc1NC(=O)CSc1nc(C)c(Cl)c(C)c1C#N	·	-17%	·	-29%[46.1 µM]	-3%	·
CC1=C(C(=O)OC2CCCCCC2)C(c2cccc(Cl)c2)CC(=O)N1 (stereo unspecified)	·	-17%	?	10%[46.1 µM]	-20%	·
CC1(C)CC(=O)c2c(-c3cccs3)n[nH]c2C1	90*	·	10%	26%	·	18*
Cc1ccc(Sc2ccc(NC(=O)CCl)cc2)cc1C	18*	·	?	?	·	11*
Cc1cc(C)cc(NC(=O)C(c2ccccc2)N2CCN(CC(=O)NC3CC3)CC2)c1 (stereo unspecified)	·	-20%	?	?	-14%	·
Cc1cn(C2CC(O)C(O)C(CO)O2)c(=O)[nH]c1=O (stereo unspecified)	·	47%	·	·	9%	·
SMILES	Shiga inhibitor	VACV mCherry inh	Marburg entry inh	LASV entry inh	Vaccinia Venus	Cycloheximide cs
COc1ccc(OC)c(S(=O)(=O)NCC(c2ccc(N(C)C)cc2)N2CCOCC2)c1 (stereo unspecified)	·	-14%	·	-7%[46.1 µM]	-11%	·
Fc1cccc(/C=N/Nc2cc(N3CCOCC3)ncn2)c1	25*	-15%	?	?	5%	23*
Cc1ccccc1-c1nn(-c2ccc(F)cc2F)cc1CNCC(C)O (stereo unspecified)	-8	i	·	·	-17%	-3
O=[N+]([O-])c1cccc(N/N=C/c2cccc(O)c2O)c1	85*	?	?	-15%	?	40*
CN=Cc1nc(-c2ccccc2)oc1O	+	·	?	?	-11%	30*
COCCCn1c(-c2ccccc2)nc2ccccc2c1=O	21	·	13%	9%	-12%	-5
O=C(O)c1cccc([N+](=O)[O-])c1C(=O)Nc1nc2ccccc2s1	34	-14%	·	·	1%	6
Cc1nc(C)c(C(=O)O)s1	-11	i	?	1%[46.1 µM]	1%	-5
CC(C)c1ccc(S(=O)(=O)c2cnc(SCC(=O)Nc3ccc4c(c3)OCCO4)[nH]c2=O)cc1	·	1%	?	8%[46.1 µM]	6%	·
